MARV entry inh – inhibitors of Marburg virus binding or cell entry. Marburg virus pseudotyped entry inhibition, cell reporter. Potency, µM (series often up to 37.8 µM), for inactives: top-dose activity change, negative = inhibition, most hits filed as inhibitors. 300,000 compounds, 1.8% hits. AID 540276; calls by dose curve; tested in HEK293 cells; note: potency is the fitted concentration of half-maximal effect
Lassa entry inh – inhibitors of Lassa virus binding or cell entry; 300,000 compounds, 1.2% hits; Lassa virus pseudotype entry inhibition, cell reporter; AID 540256; Potency, µM (highest dose often 37.9 µM), inactives show top-dose activity change, negative = inhibition, hits mostly inhibitors; calls by dose curve; tested in HEK293 cells; note: potency is the fitted concentration of half-maximal effect; nearly all actives have a fitted effect of over 50% in size
FMDV antiviral – blocks foot and mouth disease virus; AID 1159524; FMDV antiviral cell-based qHTS; 410,000 compounds, 1.2% hits; Potency, µM (doses to about 57.9 µM), for inactives: at the highest dose activity change, negative = inhibition, actives largely listed as inhibitors; calls by dose curve; tested in HEK293T cells; note: read-out not given here; potency is the fitted concentration of half-maximal effect; nearly all actives have a fitted effect of over 45% in size
Vaccinia mCherry – inhibitors of vaccinia virus infection (mCherry reporter signal) | Vaccinia virus mCherry reporter infection, fluorescence | Potency, µM (titrated, usually from 36.5 µM), for inactives: top-dose activity change, negative = inhibition, hits mostly inhibitors | 310,000 compounds, 0.63% hits | AID 720579; calls by dose curve; tested in A549 cells; note: potency is the fitted concentration of half-maximal effect; nearly all actives have a fitted effect of over 35% in size
VACV Venus inh – inhibitors of vaccinia virus (Venus reporter) | 330,000 compounds, 0.46% hits | Potency, µM (highest dose often 36.5 µM), without a hit: at the highest dose activity change, negative = inhibition, actives largely listed as inhibitors | Vaccinia virus Venus reporter expression, fluorescence; calls by dose curve; tested in A549 cells; note: potency is the fitted concentration of half-maximal effect; nearly all actives have a fitted effect of over 30% in size
HCMV antiviral – blocks human cytomegalovirus replication; HFF cells, HCMV-luciferase reporter, 72 h; active compounds read low; activity change, negative = inhibition, % at 57.5 µM; 410,000 compounds, 4.5% hits; in the data active = activity change below about -60%; inconclusive = no clear call, values can overlap the other calls; inactive = above about -39%
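HFF cells seeded 16 h at 37C, treated with compounds, infected with luciferase-reporter HCMV at MOI 1 PFU/cell; luciferase read at 72 h post infection, normalized to buffer-only and Salinomycin controls.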
The depositor's hits bear a star; i = inactive; ? = inconclusive; / = no result shown; ! = repeats disagree; [ ] = remark or other dose. Hits are enriched below; roughly 6.5% of the tested compounds scored in any of these assays. % is set by controls: 0 for no effect and ±100 for the full control effect.

SMILES	MARV entry inh	Lassa entry inh	FMDV antiviral	Vaccinia mCherry	VACV Venus inh	HCMV antiviral
O=[N+]([O-])c1ccc(N2CCN(Cc3ccncc3)CC2)cc1	/	/	-18%	/	/	-90*
COC(=O)N(Cc1ccccc1NC(=O)OC(C)(C)C)C(C(=O)NC1CCCC1)C(=O)c1c(C)cc(C)cc1C (stereo unspecified)	/	/	/	/	/	-37
NC(=S)N/N=C1\CC(n2nnnc2-c2ccccc2)C2COC1O2 (stereo unspecified)	/	/	11%	/	/	-68*
COc1ccccc1-c1cc(C(F)(F)F)nc(N2CCCC2)n1	-2%	-23%	2%	/	/	-1
CNC(=O)c1cc(-c2ccc(F)cc2)cc(-c2ccc(S(=O)(=O)N3CCCC3)cc2)c1N	/	8.9µM*	/	/	/	/
OC[C@@H](O)C(O)[C@H](O)CO	/	/	0%	-17%	-12%	/
CCCC(=O)OCCNc1cc(Sc2nccn2C)c2nonc2c1[N+](=O)[O-]	?	?	35µM*	-23%	-8%	53
CCOc1ccc(C(C)NC(=S)NC2CCCCC2)cc1 (stereo unspecified)	/	/	-9%	/	/	?
c1ccc(-n2cnc3cc(NCc4ccco4)ccc32)cc1	-2%[46.1 µM]	?	65%	-27%	?	-86*
Cc1ccc(N(CC2=NCCN2)c2cccc(O)c2)cc1	23µM*	?	-24%	-1%	-14%	-66*!
COc1cc2c3nc4n(c(=O)c3n(CC(=O)NCC3CCCO3)c2cc1OC)CCS4 (stereo unspecified)	4%[46.1 µM]	13%	-12%	i	-10%	-92*
Cc1oc(-c2cccc(Cl)c2)nc1CN1CCC(C(=O)NCCc2ccc(Cl)cc2)CC1	2%[46.1 µM]	17%[46.1 µM]	-4%	-20%	-11%	9
N=c1cc(C2(O)CCCCC2)n2c(nc3ccccc32)s1	5.8µM*	10µM*	-23%	/	/	19
Cc1ccc(NS(=O)(=O)c2ccc(-n3cccn3)cc2)cc1Cl	/	11%[46.1 µM]	34%	?	-9%	-33
Nc1c(C(=O)Nc2ccc(OC(F)(F)F)cc2)sc2nc3c(cc12)N1CCC3CC1	-23%[46.1 µM]	-21%[46.1 µM]	25µM*	?	?	-78*
Cc1ccc(-n2nnnc2Sc2nc([N+](=O)[O-])nn2C)cc1	?	?	?	-29%	?	-9
CCC(C)Oc1ccc(/C=C/c2[nH]c(=O)[nH]c(=O)c2[N+](=O)[O-])cc1OC (stereo unspecified)	?	-10%[46.1 µM]	32µM*	i	-4%	?
COc1ccc(C(=O)c2c(-c3cccc(C)c3)oc3ccc(N4CCOCC4)cc23)cn1	/	/	3%	-5%	-11%	-73*
COc1ccc(-c2nc(-c3ccc(NC(=O)c4ccncc4)cc3)no2)cc1OC	?	-19%	8.9µM*	4%	-13%	/
Cn1c(=O)oc2cc(NC(=O)CCl)ccc21	/	/	?	/	/	-106*
N#Cc1c(NCc2ccccc2)ccnc1NCc1cccnc1	?	-23%	-15%	?	?	-80*
O=C(CCN1C(=O)/C(=C/c2ccccc2)SC1=S)N1CCCCCC1	-11%[46.1 µM]	?	-26%	i	5%	-97*
CN1CCN(C(=O)/C=C/c2ccc([N+](=O)[O-])o2)CC1	/	/	-16%	-23%	?	-101*
COc1ccc(OC)c(-c2ccnc(-n3ncc(C(=O)NC(C)(C)CO)c3C3CC3)n2)c1	/	/	34%	-14%	0%	/
O=c1c2ccccc2n2c(-c3ccccc3F)nnc2n1CCc1ccccc1	-2%[46.1 µM]	0%[46.1 µM]	-20%	-12%	8%	3
Cc1nc2ccc(NC(=O)c3cccs3)cc2c(=O)n1Cc1ccc(Cl)cc1	?	?	/	11µM*	?	-98*
O=C(c1ccc(Cl)c(S(=O)(=O)N2CCCC2)c1)N1CCN(c2ccccc2)CC1	?	?	0%	-19%	-14%	?
CCOC1=C2[C@H](c3ccccc3Cl)N(S(=O)(=O)c3ccc(C)cc3)C[C@H]2C(C#N)(C#N)C(C#N)(C#N)C1	/	/	?	4%	1%	7
CC(NS(=O)(=O)c1ccc2[nH]c(=O)c(=O)[nH]c2c1)C(=O)O (stereo unspecified)	16%	-2%	-16%	-1%	-9%	-92*
CCC(CC)C(=O)N1c2ccc(F)cc2CCC1C (stereo unspecified)	2%	13%	-13%	-16%	-5%	-33

Source: PubChem
